Screening results deposited in PubChem by National Center for Advancing Translational Sciences (NCATS).
A selection: hits, their analogues and other compounds. The true share with any hit is near 7.3%.
Tau fluor counter – counter-screen for tau fibril formation inhibitors | tau K18 P301L Alexa594 fluorescence, heparin fibrillization | AID 1463 | 280,000 tested, 0.93% active | Potency, µM (series often up to 57.7 µM), for inactives: top-dose activity change, negative = decrease; note: nearly all actives have a fitted effect of over 55% in size
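Human K18 P301L tau (15 uM unlabeled plus 0.24 uM Alexa 594-labeled, final) in 100 mM sodium acetate pH 7 was mixed with compound and 20 uM heparin and incubated 6 hr at 37 C.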
Tau ThT inhib – tau fibrillization inhibition (ThT binding). P10636. 270,000 tested, 2.1% active. Potency, µM (titrated, usually from 57.4 µM), without a hit: top-dose activity, negative = inhibition, actives largely listed as inhibitors. recombinant tau K18 P301L, heparin-induced fibrillization, ThT fluorescence; note: nearly all actives have a fitted effect of over 55% in size
Target sequence (P10636 561-689 P618L limits assumed): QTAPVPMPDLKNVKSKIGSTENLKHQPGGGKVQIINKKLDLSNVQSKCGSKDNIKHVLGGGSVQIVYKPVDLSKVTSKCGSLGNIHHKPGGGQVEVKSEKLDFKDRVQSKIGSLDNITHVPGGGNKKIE
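Using a mix of unlabeled (15 uM) and Alexa 594-labeled (0.24 uM) tau K18 P301L, heparin-triggered fibrillization over 6 hr at 37 C was scored by ThT fluorescence.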
Tau fibril FP – inhibitors of human tau fibril formation. 280,000 tested, 0.39% active. Potency, µM (series often up to 57.7 µM), inactives show at the highest dose activity, negative = inhibition, hits mostly inhibitors. K18 P301L tau heparin fibrillization, Alexa594 FP, 6 h. P10636; note: nearly all actives have a fitted effect of over 55% in size
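Quantitative HTS format: compounds meet 15 uM recombinant K18 P301L tau and Alexa 594-tau tracer in 100 mM sodium acetate pH 7; 20 uM heparin triggers fibrillization at 37 C over 6 hr; FP gives the signal.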
RORg inh – ROR gamma (mouse) transcription inhibition | 310,000 tested, 5.4% active | P51450 | Drosophila S2 Gal4-RORgamma UAS-luciferase reporter, 20 h | Potency, µM (series often up to 53.6 µM), inactives show at the top dose activity change, negative = inhibition, most hits filed as inhibitors | AID 2551; note: nearly all actives have a fitted effect of over 60% in size
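Stable Schneider cell line, Gal4 DNA-binding domain fused to ROR gamma, UAS-luciferase. Cmpd 1 hr RT → CuSO4 700 uM final → 20 hr RT → luciferase reagent 10 min → luminescence.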
VP16 counter – Gal4-VP16 reporter inhibition counter-screen. Drosophila S2 Gal4-VP16 UAS-luciferase, luminescence, 20 h. Potency, µM (doses to about 53.6 µM), for the others: at the highest dose activity, negative = inhibition, hits mostly inhibitors. 310,000 tested, 3.5% active;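 note: Gal4-VP16 expression switched on by copper sulfate through the metallothionein promoter; nearly all actives have a fitted effect of over 50% in size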
An asterisk follows results filed as active; ? = inconclusive; / = no result given; [ ] = dose if it differs, or a comment. Calls come from the whole dose curve; as a rule, active = well fitted curve in the direction sought with a large enough effect; inconclusive = small, poorly fitted or top-dose-only effect, or another doubt; inactive = no such curve, though single readings can be large; an effect the other way counts as inactive or inconclusive. % is set by controls: 0 for no effect and ±100 for the full control effect; potency is the fitted concentration of half-maximal effect.

SMILES	Tau fluor counter	Tau ThT inhib	Tau fibril FP	RORg inh	VP16 counter
Cc1sc2nc(SCc3ccc(C(=O)O)cc3)n(Cc3ccco3)c(=O)c2c1C	1.4%	?	?	7.6%	-19.1%
O=C(N/N=C/c1ccc[nH]1)c1cccc(Br)c1	-14.4%	?	4.2%	2.82µM*	5.62µM*
CCc1ccc2c(c1)c1nc(C)sc1n2CC	-26.4%	25.1µM*	?	10µM*	11.2µM*
COC(=O)c1ccccc1NCC(=O)c1ccc(OC)cc1	/	/	/	28.9%	17.8µM*
COCCCCCCCCCCCC(=O)O	4.5%	-2.6%	7.3%	-8.7%	-1.4%
Cc1cc(N2CCCCC2)nc(N2CCCCC2)n1	3.4%	1.4%	-6.3%	1.2%	-0.6%
COc1ccc2c(=O)c3c(=O)n(Cc4ccco4)c(-c4ccco4)nc3oc2c1	?	28.2µM*	-2.6%	-6.6%	2.4%
CN(Cc1nc2ccccc2n1C)c1ccccc1	/	/	/	11.2µM*	?
O=C(NC(=S)N1CCN(Cc2ccc3c(c2)OCO3)CC1)c1ccc(Cl)cc1	-25.4%	?	12.0%	0.447µM*	0.631µM*
NS(=O)(=O)c1ccc(N=Nc2c(O)c(C(=O)O)cc3ccccc23)cc1	?	5.01µM*	?	-5.2%	1.5%
COC(=O)C(NC(=O)COc1ccccc1)(Nc1nc2c(s1)CCCC2)C(F)(F)F (centres undefined)	4.0%	5.5%	0.2%	?	20µM*
Cc1cc(C)cc(NC(=S)N2CCCC2)c1	/	/	/	12.6µM*	?
Cn1c(CSCCOc2ccccc2)n[nH]c1=S	-15.4%	-17.1%	-12.1%	1µM*	?
CCCCCCCCC1CO1 (centres undefined)	/	/	/	-0.6%	-2.2%
Cc1c(/C=N\NC(=O)c2csc3ccccc23)cnn1C	-10.3%	-17.4%	-7.2%	?	6.2%
Cc1cccc(C)c1OCc1nc2ccccc2c(=O)n1/N=C/c1c[nH]c2ccccc12	3.55µM*[quencher]	-4.8%	?	?	-15.4%
Cc1cc(C)n2cc(COc3ccc4ccccc4c3)nc2n1	2.3%	?	-0.4%	-2.2%	-16.0%
COc1cccc(NC(=S)NC(=O)Cc2ccc(Cl)cc2)c1	/	/	/	7.08µM*	7.08µM*
O=C(Cn1cnc([N+](=O)[O-])n1)c1ccc(O)c(O)c1	/	/	/	-24.6%	0.8%
Cc1ccccc1C(=O)n1nc(-c2ccco2)nc1NCc1ccc(Cl)cc1	-18.2%	3.1%	-4.7%	/	/
O=c1[nH]c2ccccc2c(O)c1-[n+]1ccccc1	-7.1%	-5.2%	-1.1%	-1.8%	-3.0%
CCCCC1(Cc2cccc([N+](=O)[O-])c2)C(=O)N(c2ccccc2)N(c2ccccc2)C1=O	-22.6%	-6.1%	3.3%	17.8µM*	?
CCN(CCO)C1CC(=O)N(c2ccccc2C)C1=O (centres undefined)	-4.1%	?	-3.0%	3.98µM*	3.55µM*
Cc1ncc(COP(=O)(O)O)c(CN)c1O	/	/	/	6.4%	-0.1%
CC#CCN1c2ccccc2[C@]23C[C@@H](C(=O)OC)N(S(=O)(=O)c4ccc([N+](=O)[O-])cc4)C2=NC(C(=O)OC)=C(C(=O)OC)[C@H]13	-23.6%[11.6 µM]	-12.9%[11.5 µM]	0.3%[11.6 µM]	/	/
SMILES	Tau fluor counter	Tau ThT inhib	Tau fibril FP	RORg inh	VP16 counter
Cc1ccc(C(=O)Nc2nnc(S(=O)(=O)N3CCc4ccccc43)s2)cc1	-8.3%	?	-2.5%	/	/
COc1ccc(C(=O)N2CCC[C@@]3(CCN(c4ncccn4)C3)C2)cc1	/	/	/	-4.4%	-8.1%
c1cc2c3c(cccc3c1)C(N1CCOCC1)=N2	-2.2%	-14.9%	9.2%	-15.5%	-4.6%
Cc1cc(C)n(-c2ccc(C(=O)N3CCC(CO)(Cc4ccccc4)CC3)cc2)n1	-3.9%	-0.6%	5.5%	2.51µM*	?
CC1=NN(c2ccccc2)C(=O)C1N=Nc1ccc(N)cc1 (centres undefined)	15.8µM*[quencher]	11.2µM*	-10.8%	3.4%	8.91µM*
CC(/C=C/c1ccco1)=N\NC(=O)c1cc(Cl)ccc1O	-17.0%	?	0.3%	8.91µM*	?
CC1CC(C)(C)NC(=S)N1CCCC(=O)Nc1ccc(Cl)cc1 (centres undefined)	-6.6%	-5.4%	4.3%	3.98µM*	?
